An excerpt weighted towards active compounds, which were near 2.5% of everything screened.
H9c2 protect = cardioprotection against H2O2-induced cell death, primary screen, uHTS, H9c2 cells, ATPLite luminescence | H9c2 cardiomyocytes, H2O2 injury protection, 2 h | protection from H2O2 cell death, % at 20 µM | actives 0.63% (n = 360,000) | AID 588492, 2011;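 active means compounds giving at least 50% protection of heart cells from peroxide-induced death in the single-dose screen, raw or plate-pattern-corrected value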;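 further: 0% = DMSO wells with peroxide and 100% = DMSO wells without peroxide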
iPSC survival up = enhancers of single-cell hiPSC survival, primary screen, ATPlite luminescence | 100% = ROCK inhibitor wells, 0% = DMSO | survival enhancement, % at 20 µM | actives 0.044% (n = 360,000) | AID 602274, 2012; in the data active means survival enhancement above about 18%;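 further: cells exposed to compounds for 16 hours before the ATP read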
SKN-1 inh = suppressors of acrylamide-induced Pgst-4::GFP reporter in worms, primary screen, SKN-1 inhibitor project, whole organism, uHTS, GFP/RFP fluorescence ratio, strain VP596 | C. elegans VP596 Pgst-4::GFP/RFP ratio, 24 h | inhibition, % at 21.8 µM | actives 0.49% (n = 360,000);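 active means interference check ratio from 0.5 to 1.5 plus GFP to RFP signal ratio inhibition reaching or exceeding a fixed threshold, cut at about 30% in these data, passing the limit was not always enough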
CRFBP-R2 agonist = agonists of CRF-BP/CRF-R2 complex, primary screen, cell-based, HEK293, calcium dye fluorescence, uHTS | actives 0.46% (n = 350,000) | AID 588473, 2011 | CRF-binding protein / CRF receptor 2 complex (human) | activation, % at 13.2 µM | calcium dye fluorescence (FLIPR); percent of saturating CRF peptide response;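 active means activation of at least 50%, plus an integration ratio under a set limit after plate pattern correction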;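 further: plate controls were neutral control wells without compound for no effect and CRF at EC100 for full effect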
CRFR2-BP antag = antagonists of CRF-BP/CRF-R2 complex, primary screen, cell-based, HEK293, calcium dye fluorescence, uHTS. CRF-induced calcium fluorescence. inhibition, % at 11.8 µM. actives 0.59% (n = 350,000). AID 588475, 2011;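 active means inhibition of the ligand-induced calcium signal above about 50% at the single tested concentration, limit read from the data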
H9c2 TAG inh = inhibitors of triacylglycerol accumulation, primary screen, cell-based, uHTS, fluorescence, H9c2. H9c2 cells, Nile Red lipid (TAG) fluorescence; cells loaded with 200 µM oleic acid. inhibition, % at 12.5 µM. actives 0.66% (n = 230,000). AID 651582, 2012;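 active means pattern-corrected inhibition of lipid staining of at least 50% with the nuclear-stain viability signal not falling by more than 50%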;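 further: 0% = DMSO wells and 100% = triacsin C control wells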
* = called active by the depositor; / = not tested or not shown.

SMILES | H9c2 protect | iPSC survival up | SKN-1 inh | CRFBP-R2 agonist | CRFR2-BP antag | H9c2 TAG inh
Cc1cc(C)c(C)c(S(=O)(=O)N(C)CCc2ccccn2)c1C | 8 | 0 | 16 | 5 | -8 | 2
COC(=O)c1ccc(C(=O)OC)c(NC(=O)COC(=O)C23CC4CC(CC(O)(C4)C2)C3)c1 | 88* | 2 | -17 | 0 | -12 | 2
Cc1ccc(C)c(-c2nnc(NC(=O)Cc3ccccc3)o2)c1 | 13 | 0 | 34 | 2 | 2 | /
CC(Oc1cccc(Cl)c1)C(=O)Nc1nc(-c2ccccn2)cs1 (stereo unspecified) | 50* | 0 | -21 | -2 | -1 | -17
c1ccc(SCc2cc(-c3ccccc3)no2)cc1 | -20 | -1 | 55* | 0 | -1 | 8
CCOc1ccccc1NC(=O)C1CCCCN1S(=O)(=O)c1ccc(F)cc1 (stereo unspecified) | -1 | 1 | 12 | 0 | 13 | /
CCSc1nnc(NC(=O)Cc2cc(OC)c(OC)c(OC)c2)s1 | -2 | 0 | -14 | 0 | 1 | -12
C/C(N=Nc1nc2ccccc2s1)=N\Nc1ccccc1O | 23 | -1 | 6 | -1 | -1 | 58*
COc1ccc(-c2noc(CCCC(=O)NCC3CCCO3)n2)cc1 (stereo unspecified) | -7 | 0 | 3 | 2 | 0 | /
COc1cccc(C(c2nnnn2Cc2ccccc2)N2CCN(C3CCCC3)CC2)c1OC (stereo unspecified) | 95* | 6 | 11 | -1 | -3 | 11
C[C@H](c1ccccc1)N1C[C@H](COCc2ccccc2)Oc2cc(N3CC[C@@H](O)C3)ccc2S1(=O)=O | / | 2 | 7 | / | / | /
Cc1ccc(NC(=O)c2ncn(CCCNCC3CCCO3)n2)cc1C (stereo unspecified) | 17 | 0 | 15 | -1 | 81* | 7
CC(=O)Nc1cc(C)nn1-c1nc2ccccc2s1 | 52* | 0 | 0 | -1 | -4 | 11
CC(Oc1ccc(Br)cc1)C(=O)Nc1ccc(S(=O)(=O)NC2=NCCCCC2)cc1 (stereo unspecified) | -6 | 0 | 14 | 81* | -79 | -23
Cc1ccc(C(=O)NN(C)c2nc3ccccc3nc2C(F)(F)F)cc1 | 5 | 0 | 6 | -1 | -4 | 5
COc1cccc(Nc2nc(C(N)c3ccccc3)cs2)n1 (stereo unspecified) | 16 | -1 | 18 | / | / | 5
O=C(Cc1cccc(C(F)(F)F)c1)N1CCCC1 | -4 | 0 | 23 | 0 | -4 | /
Cc1ccc(Nc2ccc(C(=O)O)cc2N)cc1 | / | / | / | -4 | 56* | /
CCN(CC)CC(C)(C)C(=O)/C=C/c1ccc(/C=C/C(=O)C(C)(C)CN(CC)CC)cc1 | -19 | 0 | 26 | 12 | 8 | 112*
Cc1cccc(-c2cc(C(=O)NCc3ccccn3)c3ccccc3n2)c1 | 37 | -2 | -3 | 0 | 5 | /
CN(Cc1ccccc1)S(=O)(=O)c1nnc(NC(=O)c2ccc(F)cc2)s1 | -4 | 0 | -2 | 0 | 59* | /
Nc1nn2c(-c3ccccc3)cc(=O)[nH]c2c1N=Nc1ccc(O)cc1 | 28 | -1 | 21 | 97* | -105 | /
CCOc1ccc(-c2csc(NC(=O)c3cccc(N4C(=O)CCC4=O)c3)n2)cc1 | 26 | 0 | -10 | 1 | -4 | -4
C=CCn1c(SCC(=O)c2ccc(O)c(O)c2)nnc1-c1cccc(OC)c1 | 54* | 1 | 9 | -1 | 4 | 10
O=C(c1ccc(S(=O)(=O)N2CCCC2)cc1)N1CCCCC1 | -1 | 0 | -3 | 1 | 2 | 4
SMILES | H9c2 protect | iPSC survival up | SKN-1 inh | CRFBP-R2 agonist | CRFR2-BP antag | H9c2 TAG inh
C=CCn1c(C)cc(-c2csc(NC(=O)CCc3nc4ccccc4c(=O)[nH]3)n2)c1C | 16 | 0 | 28 | 5 | -8 | -1
Cc1cc2cc(CNC(=O)c3ccco3)ccc2n1C | 7 | -1 | 49* | 12 | -3 | -11
Clc1ccc(-c2csc(N3CCSCC3)n2)cc1 | -2 | -2 | 50* | 0 | -5 | /
CCOC(=O)c1ccc(-c2ccc(/C=C(\C#N)C(=O)NCC3CCCO3)o2)cc1 (stereo unspecified) | 52* | -2 | 17 | 2 | -8 | /
FC(F)Oc1ccc(NC(=S)NCc2ccccc2)cc1 | -3 | -2 | -10 | 0 | 22 | -17
COc1cc(SC)ccc1C(=O)Nc1ncc(C)s1 | -27 | -2 | 16 | 0 | 105* | 6
CC1(C(=O)NC2CCCCC2)CCC(=O)N1CC(F)(F)F (stereo unspecified) | 10 | 2 | 14 | / | / | /
CCOC(=O)Cc1csc(NC(=O)C(NC(=O)C2CCC(C)CC2)C(C)C)n1 (stereo unspecified) | -7 | 1 | 5 | -1 | -3 | /
CSc1nccc(N2CCN(c3ccc(F)cc3)CC2)n1 | -4 | 4 | 2 | 0 | -11 | /
CC(OC(=O)Cc1n[nH]c(=O)c2ccccc12)C(=O)Nc1cc(Cl)cc(Cl)c1 (stereo unspecified) | 56* | 0 | 5 | 0 | 10 | 21
O=C1c2ccccc2NC(c2cn[nH]c2-c2ccccc2)N1O (stereo unspecified) | 50* | 0 | -7 | -4 | 25 | /
COC(=O)C1=C(NC(=O)c2cccc(OC)c2)CCS1 | 2 | -2 | 10 | -4 | 67* | /
Oc1ccc2ccccc2c1/C=N/Nc1ccccc1 | 1 | 0 | 15 | -2 | -5 | /
C=CCNC(=S)NNC(=O)c1cccn(Cc2ccc(Cl)cc2Cl)c1=O | -1 | 4 | 10 | 18 | -61 | /
CCOC(=O)C1CCN(c2cc3c(cc2NC(=O)c2cc(OC)ccc2Br)n(C)c(=O)n3C)CC1 | 39 | 0 | 1 | -6 | 72* | /
COC(=O)[C@@]12C[C@@H](CC(=O)NCCC(C)C)C(=O)N(Cc3cccc4ccccc34)C1=CCC(C)(C)C2 | / | / | -4 | / | / | /
COc1ccc(C(=O)Nc2cccc3ccccc23)cc1 | 6 | 0 | 9 | 1 | 8 | /
Cc1ccc(-n2cnc3c(=O)[nH]cnc32)cc1[N+](=O)[O-] | -1 | -3 | 4 | -1 | -1 | 9
COc1ccccc1-[n+]1c(C)cc(/C=C2\Sc3ccccc3N2C)cc1C | -16 | -1 | 6 | 175* | -169 | -94
